# Compounds with a hit are over-represented: about 3.8% of the library has one in this group of screens.
# Hsp70 act: switches on Hsp70 transcription | actives 0.04% (n = 200,000) | AID 1203 | HeLa Hsp70 promoter luciferase reporter, luminescence; scaled: vehicle 0, proteasome-inhibitor control 100% | activation, % at 10 µM;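 active means activation above the mean across all tested compounds plus 3 SD, cutoff set per campaign, cut at about 5.5% in these data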;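 further: 100% = MG132 at 30 µM as the positive control and 0% = DMSO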
# HSP90 inh: blocks HSP90-mediated luciferase refolding in reticulocyte lysate; Rabbit reticulocyte lysate, luciferase refolding luminescence, 3 h; actives 0.91% (n = 290,000); AID 1789; inhibition, % at 5.6 µM;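 active means inhibition above the screen-wide mean plus 3 SD, computed separately per campaign, cut at about 16% in these data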;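 further: 0% = DMSO wells and 100% = 60 µM geldanamycin wells; inhibitors lower the luminescence because luciferase stays unfolded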
# HSF1 activator: increases HSF-1 driven luciferase reporter signal | NIH3T3-HGL HSF-1 luciferase reporter, MG132, 8 h; 100% = twice DMSO control signal | activation, % at 9 µM | actives 1.7% (n = 300,000) | AID 504408;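 active means mean replicate activation of at least 50% with a set share of replicates each reaching 50%; inconclusive means only one of those two conditions met; inactive means mean below 50% and too few replicates reaching it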;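 further: 0% = median of the neutral control wells and 100% = twice that signal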
# pCIP destab: p/CIP protein destabilization. Q05BA5. F442A p/CIP-EGFP cells, EGFP fluorescence, 16 h. decrease of EGFP signal, % at 10 µM. actives 0.01% (n = 290,000). AID 1984;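 active means EGFP signal decrease of at least 30% at 10 µM or well 3 SD below plate mean, unless failing retest; inactive means the rest, including hits failing retest or dose response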
# NALP1 yeast inh: blocks the NALP1 inflammasome reconstituted in yeast | actives 0.61% (n = 280,000) | inhibition, % at 10 µM | S. cerevisiae NALP1/ASC/caspase-1 growth, X-gal OD620, 72 h; in the data active means inhibition mostly above about 24%, no sharp cut-off; inactive means mostly below about 32%
# HSF1 inh: HSF1 inhibition. NIH3T3-HGL HSE-luciferase, MG132-induced, luminescence 8 h; stronger effect = lower value. activity change, negative = inhibition, % at 7.5 µM (by protocol). actives 0.77% (n = 300,000);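 active means more than half of replicate wells show activity change below -50%, luminescence cut by over half; inconclusive means some wells, but at most half, below -50%; inactive means no replicate well below -50%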;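 further: luciferase reports HSF-1 transcriptional activity via heat shock element; 0% = median of DMSO wells and -100% = zero luminescence signal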
# HSP90 confirm: HSP90 inhibition, confirmation assay. shares compounds with HSP90 inh. rabbit reticulocyte lysate, luciferase refolding luminescence, 3 h. inhibition, % at 5.9 µM. actives 64% (n = 2,300). AID 1846; in the data active means inhibition above about 18%;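 further: 0% = vehicle wells and 100% = reference inhibitor wells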
# luciferase ctr: firefly luciferase inhibition, HSP90 counter-screen; shares compounds with HSP90 inh; purified native firefly luciferase, luminescence; actives 48% (n = 2,300); AID 1847; inhibition, % at 5.9 µM;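 active means inhibition above the mean inhibition of all tested sample wells plus 3 SD, cut at about 10% in these data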;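 further: 0% = DMSO with luciferase and 100% = wells lacking luciferase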
# Target sequence (P08659 whole entry, looked up): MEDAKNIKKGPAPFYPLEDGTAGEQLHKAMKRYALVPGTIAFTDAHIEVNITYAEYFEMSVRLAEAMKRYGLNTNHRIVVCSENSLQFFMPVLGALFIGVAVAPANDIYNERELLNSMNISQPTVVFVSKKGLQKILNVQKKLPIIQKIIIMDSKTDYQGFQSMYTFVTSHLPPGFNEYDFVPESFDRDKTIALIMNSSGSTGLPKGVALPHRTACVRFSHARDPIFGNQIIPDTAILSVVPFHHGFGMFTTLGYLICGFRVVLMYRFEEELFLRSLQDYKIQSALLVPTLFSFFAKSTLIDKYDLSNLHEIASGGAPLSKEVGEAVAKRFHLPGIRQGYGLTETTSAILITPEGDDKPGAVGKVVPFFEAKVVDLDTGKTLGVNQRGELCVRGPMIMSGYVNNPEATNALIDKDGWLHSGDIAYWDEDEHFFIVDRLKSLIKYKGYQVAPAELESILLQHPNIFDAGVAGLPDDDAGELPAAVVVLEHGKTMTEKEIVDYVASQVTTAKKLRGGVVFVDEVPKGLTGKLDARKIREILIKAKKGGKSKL
# * = called active by the depositor; ? = inconclusive; nt = no result given.
SMILES,Hsp70 act,HSP90 inh,HSF1 activator,pCIP destab,NALP1 yeast inh,HSF1 inh,HSP90 confirm,luciferase ctr
CC(C)(C)c1ccc(-c2cc(-c3ccccc3O)[nH]n2)cc1,nt,52*,-75,-2,13,-72*,60*,59*
O=S(=O)(c1cnccc1N1CCN(CCO)CC1)N1CCCCC1,nt,-5,-19,-6,19,-4,nt,nt
CC1CCC/C(=C\Nc2ccc(C(=O)O)cc2)C1=O (configuration not stated),0,37*,-22,6,3,-9,61*,22*
CCc1cc(=O)oc2c3c(cc(OCC(=O)NCCN4CCOCC4)c12)OC(C)(C)CC3,nt,-1,-11,6,10,-3,nt,nt
O=[N+]([O-])c1ccc(S(=O)(=O)Nc2ccc3c(c2)OCCO3)cc1,nt,27*,-29,-9,5,-14,5,-3
CCOc1cccc(C(=O)Nc2ccc3ccccc3c2)c1,nt,19*,16,10,5,4,47*,37*
Cc1cnc(NC(=O)COc2ccc3c(c2)CCC3)s1,nt,18*,46,-5,0,26,32*,23*
C/C(=N\OCc1cccc(C(=O)O)c1)c1ccc(Cl)cc1,nt,71*,11,-10,-9,7,86*,87*
Oc1cccc(-c2nc3ccccc3s2)c1,0,24*,38,0,11,26,50*,34*
O=C(CCn1ccnc1)Nc1cc(Cl)ccc1O,nt,-1,-2,-6,14,2,nt,nt
Cc1nnc(SCC(=O)Nc2cc(-c3cc(C)c(C)cc3C)nn2-c2ccccc2)s1,0,3,6,-7,33,5,nt,nt
CSc1nc2ccc(NC(=O)c3ccccn3)cc2s1,nt,41*,17,-5,10,15,62*,57*
C/C(=N\NC(=O)C1CCCC1)c1ccc(Cl)cc1,nt,0,nt,-6,-7,nt,nt,nt
CCCn1c2c(c(O)c(C(=O)Nc3nc(C)cs3)c1=O)CCCC2,0,0,-2,-3,16,3,nt,nt
COC(=O)N1C(=O)[C@](c2ccccc2)(C(C)C)N1C(=O)OC,nt,31*,12,1,18,14,3,-2
CC(=O)Nc1sc2c(c1C#N)CCC(C)C2 (configuration not stated),0,-3,-2,-5,7,-4,nt,nt
Cc1nn(-c2ccccc2Cl)c(Cl)c1/C=N/Nc1cccc(C(=O)O)c1,0,33*,-74,0,31,-71*,61*,77*
O=C(Nc1ccccc1C(=O)N1CCCC1)c1ccccc1,0,27*,-14,4,4,-12,-3,-5
O=C(COc1ccccc1)NCCSCc1ccc(Cl)cc1,0,4,11,-8,30,-5,nt,nt
CCc1cccc(NC(=O)c2cccc3c2C(=O)N(C2CCCCC2)C3)c1,nt,-1,0,8,10,1,nt,nt
CC(C)(C)/C(O)=C/c1nc2cc(Cl)ccc2oc1=O,nt,80*,-4,-13,4,-2,81*,-14
CCN(CC)CCN(C(=O)/C=C/c1cccs1)c1nc2ccc(Cl)cc2s1,nt,0,44,-12,5,14,nt,nt
Cc1cc(C(=O)CN2CCC(C)CC2)c(C)n1-c1ccccc1F,0,53*,-79,-4,38,-73*,58*,28*
O=C(Nc1ccccc1OC(F)F)c1ccc(S(=O)(=O)N2CCOCC2)cc1,nt,-3,-1,13,-1,0,nt,nt
COc1cc(CN2CCNC(=O)C2CC(=O)N2CCCN(C(C)=O)CC2)cc(OC)c1 (configuration not stated),nt,-4,-20,-26,-1,-4,nt,nt
SMILES,Hsp70 act,HSP90 inh,HSF1 activator,pCIP destab,NALP1 yeast inh,HSF1 inh,HSP90 confirm,luciferase ctr
CC(=O)N/N=C\c1cccc(OC/C=C/c2ccccc2)c1,nt,21*,nt,-21,2,nt,19*,-13
C=CCn1c(C)cc(C(=O)COc2ncnc3sccc23)c1C,0,18*,-11,-5,7,-6,45*,33*
COc1ccc2ccccc2c1/C=N/Nc1cccc(C(=O)O)c1,nt,12,6,-15,18,-4,nt,nt
CC(C)(C)c1ccc(-c2nnc3sc(-c4ccccn4)nn23)cc1,0,40*,-60,-9,-7,-53*,54*,26*
O=C(Nc1ccccc1)Nc1ccc(C(=O)N2CCCC2)cc1,0,22*,44,-7,13,13,43*,20*
CCOc1cc(/C=N/Nc2cccc(C(=O)O)c2)ccc1OC(=O)c1ccccc1,0,37*,-8,19,-7,-5,96*,32*
C(=N\N(c1ccccc1)c1ccccc1)/c1ccc(N2CCOCC2)s1,0,5,19,-11,32,7,nt,nt
Cc1cccc(C(=O)n2c(=S)nc3cc(C)ccn32)c1,nt,18*,-16,0,33,-17,57*,47*
O=C(Oc1cc(=O)n2ccccc2n1)c1ccccc1,0,-3,23,16,25,6,nt,nt
CN(C(=O)C(C)(C)C)C1c2c(ccc3ccccc23)OCC1CO (configuration not stated),nt,0,6,-2,8,1,nt,nt
COc1ccc(/C(C)=N/Nc2ccc(C(=O)O)cc2)c(OC)c1,-1,22*,-7,3,34,-7,13,19*
CCC(C)n1c(=S)[nH]c2c(sc3ccc([N+](=O)[O-])cc32)c1=O (configuration not stated),0,8,-5,-19,14,-9,nt,nt
CC(OC(=O)CCCSc1nc2ccccc2s1)C(=O)NC(N)=O (configuration not stated),0,2,3,6,10,-10,nt,nt
COc1ccc(C)cc1N(CC(=O)Nc1ccc(S(=O)(=O)N2CCCC2)cc1)S(C)(=O)=O,nt,-6,-4,-10,8,5,nt,nt
Cc1ccc(NC(=O)CN2C(=O)S/C(=C\c3ccc(-c4cccc(C(=O)O)c4C)o3)C2=O)cc1,0,26*,3,-10,-2,0,24*,-6
O=C(NCCc1ccc(Cl)cc1)c1ccc2c(c1)OCCO2,nt,18*,1,-5,22,13,27*,23*
O=C(c1cc(-c2ccc(F)cc2)on1)N1CCOCC1,nt,10,44,3,10,30,nt,nt
O=C(NC1C2CC3CC(C2)CC1C3)c1ccc(Br)o1 (configuration not stated),nt,9,-5,-19,5,6,nt,nt
COC(=O)c1ccc(CSc2nnc(NC(=O)C3CC(=O)N(c4ccc5c(c4)OCCO5)C3)s2)cc1 (configuration not stated),0,0,-19,1,25,-3,nt,nt
CCCCn1c(=O)[nH]c(=O)c2c1nc(-c1ccc([N+](=O)[O-])cc1)n2CC,nt,1,12,-13,2,2,nt,nt
O=C(O)c1ccc(NNC(=S)Nc2cc(C(F)(F)F)ccc2Cl)cc1,nt,61*,7,2,3,-2,54*,53*

# Screening results from PubChem.
